Data on 32 compounds can be found in PubChem BioAssay (NCATS).

Records with an inconclusive call do not appear. Values without a mark were called inactive. Active and inactive are the calls of the source. Calls follow the shape of the dose curve; as a rule, active = well fitted cell-killing curve with a large enough effect; inconclusive = small, poorly fitted or top-dose-only effect, or effect the other way; inactive = flat fitted curve, though single readings scatter.

Common to all, as to experiment: Primary qHTS to identify gynecologic anti-cancer compounds using libraries of approved drugs and bioactive compounds (AID 1345084); also: nearly all actives have a fitted effect of over 55% in size
Holding throughout (details): Gynecologic cancer cell panel viability, ATPlite luminescence, 48 h; series mostly up to 57.5 µM

Experiment [1] has as its system SKOV3. An outline of the steps:
(§1)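 ATP-based viability (ATPlite), 1,000 cells/well, 16 h pre-incubation, 48 h compound at 37 C, 5% CO2, 15 min RT before read.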

The subject of experiment [2] is Tov-21-G. An outline of the steps: as §1
Experiment [3] relates to Tov112D. An outline of the steps:
as §1
% is scaled to controls: 0 for no effect and ±100 for the full control effect; potency is read from the fitted curve at half-maximal effect.

As to `Cc1ccc(S(=O)(=O)N2CCC[C@H]2c2ccc(F)cc2)cc1`, the Potency result in experiment [1], in experiment [2] and in experiment [3] was “inactive” throughout.
With `Fc1ccc(N2CCCCC2)c(NC(=S)c2ccncc2)c1`, the Potency result in experiment [1], in experiment [2] and in experiment [3] was “inactive” throughout.
`COc1cc(NC(=O)c2cc(C3CC3)on2)c(OC)cc1Cl`: the Potency entry in experiment [1], in experiment [2] and in experiment [3] was “inactive” in each case.
Take `CCS(=O)c1nc(-c2cccc(OCc3ccccc3)c2)cc(C(F)(F)F)n1` (stereo unspecified): the Potency entry in experiment [1], in experiment [2] and in experiment [3] was “inactive” throughout.
Regarding `COc1ccc([C@H]2Cc3cccc(O)c3C(=O)O2)cc1OC`, the Potency entry in experiment [1], in experiment [2] and in experiment [3] was “inactive” throughout.
Regarding `COC1C=C(C)C(O)(CO)C2(C)CCCC(C)(C)C12` (stereo unspecified), the Potency result in experiment [1], in experiment [2] and in experiment [3] was “inactive” in each case.
With `CCCCC1CCN(CCCN2C(=O)CCc3ccccc32)CC1`, the Potency result in experiment [1], in experiment [2] and in experiment [3] was “inactive” each time.
Consider `CCOC(=O)N1c2ccc(C(F)(F)F)cc2C(N(Cc2cc(C(F)(F)F)cc(C(F)(F)F)c2)C(=O)OC)CC1CC` (stereo unspecified), for which the Potency result in experiment [1], in experiment [2] and in experiment [3] was “inactive” in each case.
As for `COc1ccc(OC)c(-c2ccc(NC(=O)c3ccncc3F)cc2)c1`, the Potency result in experiment [1], in experiment [2] and in experiment [3] was “inactive” each time.
For `O=C(Nc1ccc(C(F)(F)F)cn1)N1CCN(c2ncccc2C(F)(F)F)CC1`, the Potency entry in experiment [1], in experiment [2] and in experiment [3] was “inactive” in each case.
Turning to `CO[C@H]1O[C@@H]2O[C@@]3(C)CCC4[C@H](C)CCC([C@H]1C)[C@]42OO3` (stereo partly specified), the Potency entry in experiment [1], in experiment [2] and in experiment [3] was “inactive” each time.
Take `COc1ccc(S(=O)(=O)Nc2cc(Cl)cc(Cl)c2OC)cc1N1CCNCC1`: the Potency entry in experiment [1], in experiment [2] and in experiment [3] was “inactive” each time.
Turning to `Cc1cc(-c2ncc(-c3cccnc3)cc2/C=C/c2ccccc2)cnc1-c1cccnc1`, the Potency entry in experiment [1], in experiment [2] and in experiment [3] was “inactive” in each case.
Take `C=C[C@H](/C=C\c1ccc(O)cc1)c1ccc(O)cc1`: the Potency result in experiment [1], in experiment [2] and in experiment [3] was “inactive” in each case.
`Cn1cc(-c2ccc(F)c(C(F)(F)F)c2)nc1C1CCN(c2ncnc3[nH]ncc23)CC1`: the Potency entry in experiment [1], in experiment [2] and in experiment [3] was “inactive” each time.
Turning to `C=C(COC(=O)C(O)C(O)CN)C12OC1C1(C)C(=CC2=O)C(O)C(O)CC1C` (stereo unspecified), the Potency result in experiment [1], in experiment [2] and in experiment [3] was “inactive” each time.
On to `Nc1nc2c(s1)CCN(Cc1ccc(Cl)cc1)CC2`, for which the Potency entry in experiment [1], in experiment [2] and in experiment [3] was “inactive” throughout.
With `CC1=C2C[C@@]3(C)C(CCC[C@@H]3C)C(O)C2OC1=O` (stereo partly specified), the Potency entry in experiment [1], in experiment [2] and in experiment [3] was “inactive” in each case.
As to `C/C1=C/CCC2=CC(OC2=O)C(C)(C)/C=C/C1=O` (stereo unspecified), the figures for the Potency in experiment [1], in experiment [2] and in experiment [3] were 12.6 µM (active), 8.91 µM (active) and 20 µM (active), respectively.
In the case of `CC1(C)CC[C@]2(C(=O)O)[C@H](O)C[C@]3(C)C(=CCC4[C@@]5(C)CC[C@H](O[C@@H]6O[C@H](CO[C@@H]7OC[C@H](O)[C@H](O)[C@H]7O[C@@H]7OC[C@H](O)[C@H](O)[C@H]7O)[C@@H](O)[C@H](O)[C@H]6O)C(C)(C)C5CC[C@]43C)[C@@H]2C1` (stereo partly specified), the activity change, negative = cytotoxicity in experiment [1] was 13.8% [at 11.6 µM]; in experiment [2], 4.39% [at 11.6 µM]; in experiment [3], 15.2% [at 11.6 µM].
Take `COC1CC(=O)C23C(=O)NC(CC(C)C)C2C(C)C(C)=CC3/C=C(\C)CCCC1O` (stereo unspecified): the Potency result in experiment [1], in experiment [2] and in experiment [3] was “inactive” in each case.
`O=C(Nc1cc(C(F)(F)F)cc(C(F)(F)F)c1)c1cnc(Cl)nc1C(F)(F)F`: the Potency result in experiment [1], in experiment [2] and in experiment [3] was “inactive” in each case.
`C=C(CCC1C(C)(O)CCC2C(C)(C)C(O)CCC12C)C(O)CO` (stereo unspecified): the Potency result in experiment [1], in experiment [2] and in experiment [3] was “inactive” each time.
With `Cc1cn2c(n1)Cc1ccc(Cl)cc1C(c1ccc(N)cc1)=N2`, the Potency result in experiment [1], in experiment [2] and in experiment [3] was “inactive” throughout.
`Cc1ccc(C)c(NC(=O)[C@@H]2CCCN2S(=O)(=O)c2cccc3cccnc23)c1`: the Potency result in experiment [1], in experiment [2] and in experiment [3] was “inactive” each time.
Turning to `COc1cc(CN(CCN)C(=O)c2cccs2)ccc1OCc1ccccc1`, the Potency result in experiment [1], in experiment [2] and in experiment [3] was “inactive” in each case.
Take `O=C(c1ccc(Cl)cc1)N1CCN(c2ccnc3cc(Cl)ccc23)CC1`: the Potency result in experiment [1], in experiment [2] and in experiment [3] was “inactive” throughout.
As for `Fc1ccc(N2CCN(CCC3OCCc4ccccc43)CC2)cc1` (stereo unspecified), the Potency result in experiment [1], in experiment [2] and in experiment [3] was “inactive” throughout.
As for `COc1c(F)cccc1C(=O)N1C[C@@H](C)CC[C@H]1CNc1ccc(Br)cn1`, the Potency result in experiment [1], in experiment [2] and in experiment [3] was “inactive” in each case.
With `CC(C)OC(=O)N1CCC(Oc2ncnc3c2cnn3-c2ccc(S(C)(=O)=O)cc2F)CC1`, the Potency entry in experiment [1], in experiment [2] and in experiment [3] was “inactive” each time.
As to `CC(C)(CO)c1cc2cc(NC(=O)C3(c4ccc5c(c4)OC(F)(F)O5)CC3)c(F)cc2n1CC(O)CO` (stereo unspecified), the Potency entry in experiment [1], in experiment [2] and in experiment [3] was “inactive” each time.
For the compound `C[C@@H]1CC[C@]2(C(=O)O)CC[C@]3(C)C(=CCC4[C@@]5(C)CC[C@H](O)[C@](C)(C(=O)O)C5CC[C@]43C)C2[C@]1(C)O` (stereo partly specified), the Potency entry in experiment [1], in experiment [2] and in experiment [3] was “inactive” throughout.
